Data published in PubChem BioAssay.
Calls of active or inactive are those of the source. No rule for the calls is given here.

Molecular target: Pantothenate synthetase (Mycobacterium tuberculosis (strain ATCC 25618 / H37Rv)) (UniProt P9WIL5)
Test: Coupled enzyme confirmation of inhibitors against recombinant Mtb PanC (AID 375);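 also: 0% = full reaction with vehicle and 100% = no enzyme background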
Details: coupled enzyme assay; at 10 µM, active compounds read high

Pantothenate synthetase (Mycobacterium tuberculosis (strain ATCC 25618 / H37Rv)), sequence (P9WIL5 whole entry, looked up): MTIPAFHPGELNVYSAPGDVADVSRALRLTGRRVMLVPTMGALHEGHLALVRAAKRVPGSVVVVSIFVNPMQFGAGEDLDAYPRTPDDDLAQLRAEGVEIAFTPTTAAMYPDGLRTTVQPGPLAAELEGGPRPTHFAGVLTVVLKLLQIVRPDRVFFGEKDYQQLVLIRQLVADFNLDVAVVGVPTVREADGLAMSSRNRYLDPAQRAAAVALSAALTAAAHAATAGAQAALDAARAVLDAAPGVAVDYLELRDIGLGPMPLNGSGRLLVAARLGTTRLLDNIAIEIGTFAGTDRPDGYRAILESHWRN

Row | SMILES | inhibition
1 | CCc1nc(N)c(C#N)c(-c2ccncc2)c1C | 0% (inactive)
2 | CC1CCCC(NC(=O)CN2CCN(Cc3ccc(Cl)cc3)C2=O)C1C (stereo not drawn) | 7% (inactive)
3 | CCCC(=O)C1=C(N(C)c2ccccc2)CC(C)(C)C(C(=O)OC)C1=O (stereo not drawn) | 1% (inactive)
4 | Cc1cc(C(=O)NCCN2CCCCC2C)n(-c2ccccc2)n1 (stereo not drawn) | 0% (inactive)
5 | O=C(Oc1cccc2cccnc12)c1cccc(-n2cnnn2)c1 | 0% (inactive)
6 | O=C(Nc1ccncc1)C1c2ccccc2Oc2ccccc21 | 0% (inactive)
7 | N#CC1=C(N)Oc2n[nH]c(-c3ccncc3)c2C1c1ccsc1 (stereo not drawn) | 0% (inactive)
8 | CCOc1ccc2c(c1)n(CO)c(=S)n2CO | 0% (inactive)
